In PubChem BioAssay (NCATS):
Where “and” joins values, the source holds several entries; their conditions need not be identical. Equal entries are not always repeated. Records with an inconclusive call do not appear. Where a call stands in place of a potency, no number is given. Calls of active or inactive are those of the source. Calls come from the whole dose curve; as a rule, active = well fitted inhibition curve with a large enough effect; inconclusive = small, poorly fitted or top-dose-only effect; inactive = flat fitted curve, though single readings scatter.

Legend:
[1] = qHTS profiling for inhibitors of Plasmodium falciparum proliferation (AID 504749); note: nearly all actives have a fitted effect of over 60% in size; conditions: P. falciparum in erythrocytes, SYBR Green DNA, 72 h
How it was run: (§1)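 In a 72 h erythrocytic culture (37 C, humidified, 5% CO2) at 2.5% hematocrit and 0.3% starting parasitemia, compounds were tested; SYBR Green I in detergent lysis buffer stained parasite DNA overnight.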

3D7 = assay: as above; conditions: P. falciparum in erythrocytes, SYBR Green DNA, 72 h; series mostly up to 28.7 µM
How it was run: as §1

7G8 = assay: as above; conditions: P. falciparum in erythrocytes, SYBR Green DNA, 72 h; series mostly up to 28.7 µM
How it was run: as §1

AA1029 = assay: as above; conditions: P. falciparum in erythrocytes, SYBR Green DNA, 72 h; series mostly up to 28.7 µM
How it was run: as §1

AS120 = assay: as above; conditions: P. falciparum in erythrocytes, SYBR Green DNA, 72 h; series mostly up to 28.7 µM
How it was run: as §1

ATS189 = assay: as above; conditions: P. falciparum in erythrocytes, SYBR Green DNA, 72 h; series mostly up to 28.7 µM
How it was run: as §1

ATS95 = assay: as above; conditions: P. falciparum in erythrocytes, SYBR Green DNA, 72 h; series mostly up to 28.7 µM
How it was run: as §1

C2A = assay: as above; conditions: P. falciparum in erythrocytes, SYBR Green DNA, 72 h; series mostly up to 28.7 µM
How it was run: as §1

CP185 = assay: as above; conditions: P. falciparum in erythrocytes, SYBR Green DNA, 72 h; series mostly up to 28.7 µM
How it was run: as §1

CP191 = assay: as above; conditions: P. falciparum in erythrocytes, SYBR Green DNA, 72 h; series mostly up to 28.7 µM
How it was run: as §1

[2] = at 12.8 µM (top of the series), parasite line A
[3] = at 12.8 µM (top of the series), parasite line B
[4] = at 28.7 µM (top of the series), parasite line A
[5] = at 28.7 µM (top of the series), parasite line B
Potency is the fitted concentration of half-maximal effect.

Compound	activity, negative = inhibition [1, 2]	activity, negative = inhibition [1, 3]	Potency (3D7)	Potency (7G8)	Potency (AA1029)	Potency (AS120)	Potency (ATS189)	Potency (ATS95)	Potency (C2A)	Potency (CP185)	Potency (CP191)	activity, negative = inhibition [1, 4]	activity, negative = inhibition [1, 5]	Potency ([1]; parasite line A)	Potency ([1]; parasite line B)
COc1cc2[nH]c(=O)[nH]c(=O)c2cc1OC	-1.12% (inactive)	-2.32% (inactive)	inactive	inactive	inactive	inactive	inactive	inactive	inactive	inactive	inactive	–	–	–	–
CCC(=O)c1ccc(O)cc1	–	–	inactive	inactive	inactive	inactive	inactive	inactive	inactive	inactive	inactive	12.2% (inactive)	2.42% (inactive)	–	–
Cc1cc(O)cc2c1O[C@](C)(CCC[C@H](C)CCC[C@H](C)CCCC(C)C)CC2	–	–	inactive	inactive	inactive	inactive	inactive	inactive	inactive	inactive	inactive	-4.03% (inactive)	-6.42% (inactive)	–	–
O=C(CCCN1CCN(c2ccccn2)CC1)c1ccc(F)cc1	–	–	inactive	inactive	inactive	inactive	inactive	inactive	inactive	inactive	inactive	-3.57% (inactive)	15.4% (inactive)	–	–
O=C(O)[C@@H]1CSCN1	–	–	inactive	inactive	inactive	inactive	inactive	inactive	inactive	inactive	inactive	8.72% (inactive)	-0.798% (inactive)	–	–
O=C1NC(=O)[C@@]2(CCOc3ccc(F)cc32)N1	–	–	inactive	inactive	inactive	inactive	inactive	inactive	inactive	inactive	inactive	7.16% (inactive)	9.22% (inactive)	–	–
CC(=O)CCC(=O)O	–	–	inactive	inactive	inactive	inactive	inactive	inactive	inactive	inactive	inactive	10.3% (inactive)	-7.9% (inactive)	–	–
CCCCN1CCCC[C@H]1C(=O)Nc1c(C)cccc1C	–	–	inactive	inactive	inactive	inactive	–	–	inactive	inactive	inactive	5.7% (inactive)	17.3% (inactive)	–	–
CC(=O)NC(Cc1ccccc1)C(=O)O (stereo not given)	–	–	inactive	inactive	inactive	inactive	inactive	inactive	inactive	inactive	inactive	3.68% (inactive)	2.97% (inactive)	–	–
CC1(C)CO[C@@H](CC(=O)O)CN1	–	–	inactive	inactive	inactive	inactive	inactive	inactive	inactive	inactive	inactive	1.48% (inactive)	5.08% (inactive)	–	–
NS(=O)(=O)c1cc2c(cc1Cl)NC(CSCc1ccccc1)=NS2(=O)=O	2.74% (inactive)	12.8% (inactive)	inactive	inactive	inactive	inactive	inactive	inactive	inactive	inactive	inactive	–	–	–	–
CNC(=O)Oc1ccc2c(c1)[C@]1(C)CCN(C)[C@@H]1N2C	–	–	3.55 µM (active)	2.24 µM (active)	–	2 µM (active)	2.24 µM (active)	–	1.78 µM (active)	1.58 µM (active)	2.24 µM (active)	–	–	1.58 µM (active)	2 µM (active)
Cc1cc2c(cc1S(N)(=O)=O)S(=O)(=O)CCC2	-1.89% (inactive)	2.51% (inactive)	inactive	inactive	inactive	inactive	inactive	–	inactive	inactive	inactive	–	–	–	–
CCOC(CN1CCN(CC(C)C(=O)c2ccccc2)CC1)c1ccccc1 (stereo not given)	–	–	inactive	11.2 µM (active)	–	inactive	–	inactive	inactive	inactive	inactive	2.77% (inactive)	3.94% (inactive)	–	–
O=c1cc[nH]c(=O)[nH]1	–	–	inactive	inactive	inactive	inactive	inactive	inactive	inactive	inactive	inactive	9.07% (inactive)	2.41% (inactive)	–	–
COc1ccc2c(c1)C(=O)N(CCc1ccc(S(=O)(=O)NC(=O)NC3CCCCC3)cc1)C(=O)C2(C)C	4.32% (inactive)	-5.51% (inactive)	inactive	inactive	inactive	inactive	inactive	inactive	inactive	inactive	inactive	–	–	–	–
Nc1ccc(S(=O)(=O)Nc2nccs2)cc1	–	–	inactive	inactive	inactive	inactive	inactive	inactive	inactive	inactive	inactive	1.04% (inactive)	-2.23% (inactive)	–	–
CC(=O)c1ccc2c(c1)N(CCCN(C)C)c1ccccc1S2	7.32% (inactive)	-24.3% (inactive)	inactive	inactive	inactive	inactive	inactive	inactive	inactive	inactive	inactive	–	–	–	–
O=C(O)c1ccccc1-c1ccc(C(F)(F)F)cc1	–	–	inactive	inactive	inactive	inactive	inactive	inactive	inactive	inactive	inactive	11.3% (inactive)	19.8% (inactive)	–	–
Cc1ncc(COP(=O)(O)O)c(C=O)c1O	–	–	inactive	inactive	inactive	inactive	inactive	inactive	inactive	inactive	inactive	-4.1% (inactive)	3.77% (inactive)	–	–

Compound	activity, negative = inhibition [1, 2]	activity, negative = inhibition [1, 3]	Potency (3D7)	Potency (7G8)	Potency (AA1029)	Potency (AS120)	Potency (ATS189)	Potency (ATS95)	Potency (C2A)	Potency (CP185)	Potency (CP191)	activity, negative = inhibition [1, 4]	activity, negative = inhibition [1, 5]	Potency ([1]; parasite line A)	Potency ([1]; parasite line B)
CNCCCC1c2ccccc2C=Cc2ccccc21	3.94% (inactive)	-1.98% (inactive)	inactive	5.62 µM (active)	–	inactive	inactive	–	inactive	inactive	–	–	–	–	–
CCCOC(=O)c1ccccc1	–	–	inactive	inactive	inactive	inactive	inactive	inactive	inactive	inactive	inactive	-2.05% (inactive)	2.76% (inactive)	–	–
CC(=O)Nc1ccc(/C=N/NC(N)=S)cc1	–	–	inactive	inactive	inactive	inactive	inactive	inactive	inactive	inactive	inactive	9.12% (inactive) and 9.39% (inactive)	6.45% (inactive) and 8.83% (inactive)	–	–
CC(O)COc1ccccc1 (stereo not given)	–	–	inactive	inactive	inactive	inactive	inactive	inactive	inactive	inactive	inactive	5.76% (inactive)	0.212% (inactive)	–	–
C=Cc1c(C)c2cc3[nH]c(cc4nc(cc5nc(cc1[nH]2)C(C)=C5CCC(=O)O)C(CCC(=O)O)=C4C)c(C)c3C=C	–	–	inactive	inactive	inactive	inactive	inactive	inactive	inactive	inactive	inactive	-6.02% (inactive)	6.67% (inactive)	–	–
CCCCOc1cc(C(=O)OCCN(CC)CC)ccc1N	8.11% (inactive)	4.89% (inactive)	inactive	inactive	inactive	inactive	inactive	–	inactive	inactive	inactive	–	–	–	–
CCC(=O)Nc1ccc(O)cc1	–	–	inactive	inactive	inactive	inactive	inactive	inactive	inactive	inactive	inactive	11.9% (inactive)	-3.83% (inactive)	–	–
O=C(O)c1ccccn1	–	–	inactive	inactive	inactive	inactive	inactive	inactive	inactive	inactive	inactive	0.929% (inactive)	-26.4% (inactive)	–	–
CSc1ccc2c(c1)N(CCC1CCCCN1C)c1ccccc1S2 (stereo not given)	–	–	–	5.62 µM (active)	10 µM (active)	11.2 µM (active)	–	–	–	–	–	–	–	–	–
CN1CCCCC1CCN1c2ccccc2Sc2ccc(S(C)=O)cc21 (stereo not given)	–	–	inactive	10 µM (active)	–	–	–	–	–	inactive	–	-4.2% (inactive)	5.63% (inactive)	–	–
COCCOC(=O)C1=C(C)NC(C)=C(C(=O)OC/C=C/c2ccccc2)C1c1cccc([N+](=O)[O-])c1 (stereo not given)	–	–	12.6 µM (active)	7.94 µM (active)	8.91 µM (active)	11.2 µM (active)	–	–	–	–	–	–	–	–	–
NC1CCN(c2cccc(Cl)n2)CC1	–	–	inactive	–	–	inactive	inactive	inactive	inactive	inactive	inactive	13.3% (inactive)	5.51% (inactive)	–	–
Nc1ccc(S(=O)(=O)Nc2ccc(Cl)nn2)cc1	–	–	inactive	inactive	–	–	–	–	–	–	1.12 µM (active)	–	–	–	–
CN1CCN(C2Cc3ccccc3Sc3ccc(Cl)cc32)CC1 (stereo not given)	–	–	inactive	8.91 µM (active)	–	–	inactive	inactive	inactive	inactive	inactive	-18.4% (inactive)	-6.83% (inactive)	–	–
Cc1ccc(C(C)C)cc2c(C)ccc1-2	–	–	inactive	–	inactive	inactive	inactive	inactive	inactive	inactive	inactive	-17.3% (inactive)	-20.9% (inactive)	–	–
CC1=C(CC(=O)O)c2cc(F)ccc2/C1=C\c1ccc(S(C)=O)cc1 (stereo not given)	–	–	inactive	–	inactive	inactive	inactive	inactive	inactive	inactive	inactive	-3.64% (inactive)	-4.38% (inactive)	–	–
COC(=O)C1=C(C)NC(C)=C(C(=O)OC)C1c1ccccc1[N+](=O)[O-]	–	–	inactive	–	inactive	inactive	inactive	inactive	inactive	inactive	inactive	-7.51% (inactive)	-24% (inactive)	–	–
[Cl][In]([Cl])[Cl]	–	–	–	2 µM (active)	inactive	–	–	–	inactive	inactive	–	-23.4% (inactive)	-19.4% (inactive)	–	–
Cc1cc(N)c2ccccc2[n+]1CCCCCCCCCC[n+]1c(C)cc(N)c2ccccc21	–	–	0.708 µM (active)	0.0355 µM (active)	0.316 µM (active)	7.94 µM (active)	0.316 µM (active)	–	0.282 µM (active)	0.316 µM (active)	0.0501 µM (active)	–	–	–	14.1 µM (active)
